In PubChem BioAssay (NCI):
The panel holds about 83,000 compounds, 20% with a hit somewhere; the sample as a whole holds those more often.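 96-well plates, one dose, 48 hours. Percent growth reported; active if below 10.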 Active and inactive are the calls of the source.

tested on: SK-MEL-28 melanoma; test: NCI-60 one-dose screen, 48 h (100 = growth as untreated, 0 = no growth, -100 = all killed); details: 10 µM unless noted

| SMILES | growth |
| --- | --- |
| COc1ccccc1-c1ccc2c(N)c(C(=O)c3ccc4c(c3)OCO4)sc2n1 | 71.3% (inactive) |
| CC(=O)C1=C(O)C=C2Oc3c(C(=O)/C=C/c4cc(C(F)(F)F)cc(C(F)(F)F)c4)c(O)c(C)c(O)c3[C@]2(C)C1=O | -72.4% (active) |
| CC/C=C\C[C@H](O)C/C=C1/C(=O)C=C[C@@H]1C/C=C\CCCC(=O)NC(C)C | 4.94% (active) |
| COc1ccc(C(=O)c2sc3nc4c(cc3c2N)CCCC4)cc1OC | 47.3% (inactive) |
| CS(CCCCN=C=S)=NC(=O)c1c(F)c(F)c(F)c(F)c1F (stereo not given) | 85.9% (inactive) |
| COc1ccc(-c2c(C)noc2-c2ccc(O)cc2O)cc1 | 105% (inactive) |
| COc1ccc(C(=O)c2sc3nc(-c4ccccc4OC)ccc3c2N)cc1OC | 88.8% (inactive) |
| NC1=CC(=O)C(=O)c2ccccc21 | 75.2% (inactive) |
| COc1ccc(C(=O)c2sc3nc4c(c(C(F)(F)F)c3c2N)CN(C(C)=O)CC4)cc1OC | 93.4% (inactive) |
| COc1cc(C2C(C(=O)c3cccs3)=C(O)C(=O)N2CCN2CCOCC2)cc(OC)c1OC (stereo not given) | 104% (inactive) |
| COC(=O)C12C3C(=O)N(c4ccc(OC)cc4)C(=O)C3C(c3cn(-c4ccccc4)nc3C)N1[C@H](c1cn(-c3ccccc3)nc1C)[C@@H]1C(=O)N(c3ccc(OC)cc3)C(=O)[C@@H]12 (stereo not given in full) | 105% (inactive) |
| COc1cc(C2CC(=O)Nc3c2cnn3Cc2ccco2)cc2c1OCCO2 (stereo not given) | 75.7% (inactive) |
| COc1ccc(C2CC(=O)Nc3c2c(C)nn3-c2nc3ccccc3[nH]2)cc1 (stereo not given) | 105% (inactive) |
| NCc1cn2cc(Cl)sc2n1 | 104% (inactive) |
| CCOc1ccc(Nc2nc(-c3c(C)nc4ncccn34)cs2)cc1 | 39% (inactive) |
| N#CC1=C(N)Oc2c(ccc3ccccc23)C1c1cccs1 (stereo not given) | 41.1% (inactive) |
| CCOC(=O)C12CCCC1=CC(=O)CC2 (stereo not given) | 106% (inactive) |
| CCCC(=O)Oc1ccc(/C(=C(/CC)Cc2ccccc2)c2ccc(OCCN3CCCC3)cc2)cc1 | -19.8% (active) |

| SMILES | growth |
| --- | --- |
| C=C1CCC2C3(C)COC(c4ccc(OC)cc4Br)OC3CCC2(C)C1/C=C/C1=CCOC1=O (stereo not given) | 80.2% (inactive) |
| CS(=O)(=O)c1c(Nc2ccccc2)n[nH]c1N | 106% (inactive) |
| CC/C=C\C[C@H](O)C/C=C1/C(=O)C=C[C@@H]1C/C=C\CCCC(N)=O | -14.5% (active) |
| CCN(CC)C12CCCCC1(C)C(C#N)(C#N)C(C#N)=C(N)O2 (stereo not given) | 99.3% (inactive) |
| Cc1nn(-c2nc3ccccc3[nH]2)c2c1C(c1ccc3c(c1)OCO3)CC(=O)N2 (stereo not given) | 82.3% (inactive) |
| O=c1ccc2cc3ccccc3cc2[nH]1 | 124% (inactive) |
| O=C(Nc1cccc2[nH]c(C(F)(F)F)nc12)c1ccc(Br)cc1F | 62.9% (inactive) |
| COc1cc(-c2cnc3nonc3n2)c(OC)c2c1OCO2 | 111% (inactive) |
| COc1cnc2c(c1)C(=O)c1c-2n(CCCBr)c(=O)c2cc([N+](=O)[O-])ccc12 | 16.3% (inactive) |
| Clc1cccc(Nc2nc(Nc3cnc4ccccc4c3)c3[nH]cnc3n2)c1 | 86.4% (inactive) |
| COc1cc(C2CC(=O)c3c(C)nn(-c4nc5ccccc5[nH]4)c3C2)cc(OC)c1OC (stereo not given) | 86.5% (inactive) |
| CC(C)Oc1nc2c(c(=O)n(C)c(=O)n2C)n1C | 105% (inactive) |
| CC/C=C\C[C@H](F)C/C=C1/C(=O)C=C[C@@H]1C/C=C\CCCC(=O)OC | 9.64% (active) |
| Cc1ccn2c(-c3csc(Nc4cccc(O)c4)n3)c(C)nc2c1 | 37.7% (inactive) |
| O=C(/C=C/c1cc2ccccc2[nH]c1=O)/C=C/c1cc2ccccc2[nH]c1=O | 37.9% (inactive) |
| CC/C(Cc1ccccc1)=C(\c1ccc(OCCN2CCCC2)cc1)c1ccc(OC(C)=O)cc1 | 21% (inactive) |
| C[C@]12C[C@@H](c3ccoc3)OC(=O)[C@@H]1CC[C@]1(C)[C@@H]2CC[C@@H](O)[C@]1(C)O | 94.1% (inactive) |
